The values that follow come from PubChem BioAssay AID485297 (National Center for Advancing Translational Sciences (NCATS), 2010).

The campaign covered roughly 320,000 compounds. About 9,100 (2.8%) were called active. Roughly 3% stayed inconclusive and do not appear here. Many of the other results were omitted from the sample, so actives are more common in it than they were. Unmarked numbers belong to inactive results. The call rests on the fitted dose curve; in most records, active means well fitted activation curve with a large enough effect; inconclusive means small, poorly fitted or top-dose-only effect; inactive means no such curve, though single readings can be large or run the other way.
Potency means the concentration at half of the fitted maximal effect.

A short description of this test: qHTS Assay for Rab9 Promoter Activators. Further: nearly all actives have a fitted effect of over 60% in size. On activation, negative = inhibition: % of control where 0% means no effect. Particulars: Huh7 Rab9 promoter-luciferase reporter, luminescence, 24 h; series mostly up to 9.22 µM; activation, negative = inhibition: at the top concentration. The text has this:
NIH Chemical Genomics Center [NCGC] NIH Molecular Libraries Probe Production centers Network [MLPCN] MLPCN Grant: MH089537-01 Assay Submitter (PI): Yiannis A. Ioannou NCGC Assay Overview: Niemann Pick Type C (NPC) is a rare neurodegenerative lipidosis that is characterized by lipid storage in the endosomal/lysosomal system. Treatment modalities for this devastating disease are currently non-existent due to the severe obstacles associated with accessing the central nervous system with proteins or genes (Ioannou, 2000). We have developed a new paradigm, termed "Orphan Receptor Bypass Therapy" (ORByT), to address these disorders. This paradigm posits the existence of endogenous "suppressor" proteins whose expression can dramatically improve LSD pathogenesis. The goal is the identification/discovery of small chemical compounds that can modulate the expression of these proteins and provide a new treatment modality for these devastating disorders. One such protein whose overexpression reverses aspects of the NPC phenotype is Rab9. We have developed and optimized a cell based luciferase reporter assay in 1536 well format for the identification of up-regulators of the Rab9 promoter.
The Rab9 promoter is cloned in front of the luciferase reporter gene, therefore […] promoter activation results in luciferase expression. Frozen stock of the Rab9 promoter transfected Huh7 cells were obtained from the laboratory of Dr. Yiannis Ioannou (The Mount Sinai School of Medicine, New York, NY). Cells were propagated and maintained at NCGC in medium containing RPMI-1640 supplemented with 10% FBS, 2mM L-glutamine, and 50ug/ml penicillin/streptomycin. Cells were harvested in and plated for assays in OP-MEM I reduced-serum medium supplemented with 10% FBS. The Amplite luciferase reporter gene assay kit was purchased from ABD Bioquest and prepared/stored according to manufacturers recommendations. qHTS Assay Setup: 1.Dispensed 5ul of Huh7 cells stably expressing Rab9-luciferase at a density of 1500 cells per well 1536-well plates. 2.Incubate cells at 37C, 5% CO2, and 95% humidity for 2 hours. 3.Transferred 23nl per well of compound in DMSO solution. 4.Incubated at 37C, 5% CO2, and 95% humidity for 24 hours. 5.Dispensed 3ul per well of Amplite reagent(ABD Bioquest) per well. 6.Incubate at ambient for 10 minutes. 7.Read using the luminescence protocol on the ViewLux plate reader (Perkin Elmer).
On the technique in general: qHTS replaces the single test concentration by a dilution series.
Consider `O=C(CN1CCN(C2CCS(=O)(=O)C2)CC1)N1N=C(c2ccc(Cl)cc2)CC1c1ccco1` (centres undefined), for which the “activation, negative = inhibition” value is -4.64%.

Regarding `CCCc1nc2oc3c(=O)[nH]cnc3c2c2c1COC(C)(C)C2`, the “activation, negative = inhibition” value is -1.12%.

Regarding `O=C(COC(=O)Cc1ccc(Br)cc1)Nc1ccc(N2CCOCC2)cc1`, the “activation, negative = inhibition” value was -3.87%.

In the case of `COc1ccc(OCC(=O)Nc2nnc(-c3ccco3)s2)cc1`, the “activation, negative = inhibition” value is -2.66%.

For the molecule `O=C(COC(=O)C1CC2CCCC(C1)C2=O)NC(=O)c1ccccc1` (centres undefined), the “activation, negative = inhibition” value was 17.8%.

Turning to `Cc1n[nH]c(=O)c2c(NC(=O)CSc3cc(Cl)ccc3Cl)oc(C)c12`, the “activation, negative = inhibition” value is 0.024%.

As for `O=C(COC(=O)c1ccccc1)c1ccc2c(c1)OCCO2`, the Potency was 0.631 µM (active).

`O=C(CN1CCN(S(=O)(=O)c2cccc(Cl)c2)CC1)N1CCCCC1`: the “activation, negative = inhibition” value was -2.8%.

With `COc1cccc(NC(=O)CN(C)C(=O)/C=C/c2cn(-c3ccccc3)nc2-c2cccs2)c1`, the “activation, negative = inhibition” value is -3.55%.

Regarding `CCN(CC(=O)NCc1ccc(Cl)cc1)C(=O)c1c(C)noc1C`, the “activation, negative = inhibition” value was -2.5%.

`COc1cccc(-c2ccc3c(c2)S(=O)(=O)c2cccc(C(=O)O)c2C3=O)c1OC`: the “activation, negative = inhibition” value was -4.96%.

As to `COc1ccc(NC(=O)CSc2nnc(C3CC3)n2C)cc1S(=O)(=O)N1CCCCC1`, the “activation, negative = inhibition” value was -1.73%.

With `COc1ccc(-c2n[nH]c(C)c2-c2ccccc2OC)c(O)c1`, the “activation, negative = inhibition” value is -13%.

Consider `CCOC(=O)c1sc(NC(=O)c2cc(S(=O)(=O)N3CCOCC3)ccc2C)nc1C`, for which the “activation, negative = inhibition” value was -2.46%.

With `Cc1cc(C)n2nc(C(=O)Nc3cccc(S(=O)(=O)N4CCOCC4)c3)nc2n1`, the “activation, negative = inhibition” value is -0.106%.

`COc1ccc(C)cc1NC(=O)c1cc(-c2ccccc2)nc2c1cnn2C(C)C`: the “activation, negative = inhibition” value was 0.172%.

Regarding `O=C(Nc1cccnc1Oc1ncnc2cc(Cl)ccc12)c1ccc(F)cc1`, the “activation, negative = inhibition” value is -0.405%.

Consider `O=C(c1ccncc1)N1CCN(c2ccc3ccccc3n2)CC1`, for which the “activation, negative = inhibition” value is -12.5%.

Consider `Cc1ccc(NC(=O)c2cc(-c3ccccc3O)n[nH]2)cc1C`, for which the Potency is 2.82 µM (active).

As to `O=C(c1ccc(F)cc1)n1c(=S)nc2ccccn21`, the Potency is 0.891 µM (active).

As to `COc1ccc(NC(=O)c2ccc(C#CC(C)(C)O)cc2)cc1`, the “activation, negative = inhibition” value is 27.7%.

Regarding `O=C(c1cc(-c2ccc(O)cc2)on1)N1CCCc2ccccc21`, the “activation, negative = inhibition” value was 17%.

In the case of `O=C(Nc1ccn(Cc2ccccc2)n1)c1cccc(F)c1`, the Potency was 1.41 µM (active).

Turning to `O=C(c1cnn2ccccc12)N1CCc2ccccc21`, the Potency is 1.78 µM (active).

For the molecule `O=c1cc(Cn2nnc(-c3ccc(Cl)cc3)n2)nc2sccn12`, the “activation, negative = inhibition” value was 1.42%.

Consider `Cc1cccc(-n2cnc(C(=O)Nc3cccnc3)c2)n1`, for which the Potency is 2.24 µM (active).

Consider `COc1ccc(C)cc1NC(=O)c1ccc(-c2ccc(C(C)=O)cc2)o1`, for which the “activation, negative = inhibition” value was -1.54%.

For `COc1cccc(OCC(=O)Nc2ccccc2C(N)=O)c1`, the Potency is 2.82 µM (active).

Turning to `COc1cc(C(C)=O)ccc1OC(C)C(=O)Nc1ccc(S(=O)(=O)N2CCCC2)cc1` (centres undefined), the “activation, negative = inhibition” value is -8.76%.

With `Cc1c(NC(=O)CSCc2ccccc2)cccc1C(=O)O`, the “activation, negative = inhibition” value was 2.13%.

Consider `O=C(N[C@@H](Cc1c[nH]c2ccccc12)C(=O)O)OCC1c2ccccc2-c2ccccc21`, for which the “activation, negative = inhibition” value was -3.15%.

`Cc1ccc(F)c(NC(=O)CCOc2ccccc2C)c1`: the “activation, negative = inhibition” value was -1.01%.

Take `Cc1ccc(C)c(NC(=O)c2cc(-c3cc(C)cc(C)c3O)n[nH]2)c1`: the “activation, negative = inhibition” value is -6.62%.

Take `COc1ccc(C(=O)COC(=O)c2ccc([N+](=O)[O-])s2)cc1OC`: the “activation, negative = inhibition” value was -0.797%.

As for `CC(C)CNC(=O)C(=O)Nc1ccc(N(C)C)cc1`, the Potency was 3.16 µM (active).

`COc1ccc(S(=O)(=O)N2CCOCC2)cc1NC(=O)c1ccc(OCC(C)C)c(OC)c1`: the “activation, negative = inhibition” value is -5.03%.

On to `CN(C)C(CNC(=O)c1cccc(C#N)c1)c1ccco1` (centres undefined), for which the “activation, negative = inhibition” value was -2.23%.

For `CCCCOc1ccc(-c2nnc(-c3ccco3)o2)cc1`, the Potency was 1.41 µM (active).

Turning to `CCCCc1ccc(NC(=S)NCCCN2CCOCC2)cc1`, the “activation, negative = inhibition” value is -8.13%.

Take `Cc1ccc(S(=O)(=O)N2CCN(c3ncnc4ccccc34)CC2)cc1`: the “activation, negative = inhibition” value is -32%.

Turning to `COc1cc(OC)cc(-c2nnc(N(C)C(=O)c3ccncc3)s2)c1`, the “activation, negative = inhibition” value is 9.75%.

On to `CC1CCCC(C)N1C(=O)COC(=O)COc1ccccc1C#N` (centres undefined), for which the “activation, negative = inhibition” value was 1.16%.

As for `Cc1ccc(C)c(NC(=O)COC(=O)CSc2ccccc2)c1`, the “activation, negative = inhibition” value was 0.508%.

As to `COc1ccc(-c2noc(CCCC(=O)NC3CCCC3)n2)cc1OC`, the “activation, negative = inhibition” value was -5.38%.

In the case of `Cc1ccccc1CC1(CO)CCCN(C(=O)c2cc(-c3ccccc3)no2)C1` (centres undefined), the “activation, negative = inhibition” value was -4.08%.

For the molecule `O=C(Nc1cccc(NC(=O)c2ccccc2[N+](=O)[O-])c1)c1ccccc1Cl`, the “activation, negative = inhibition” value was 3.77%.

Turning to `CC(=O)Nc1cccc(C(=O)OCC(=O)c2ccc3c(c2)OCO3)c1`, the Potency is 0.0891 µM (active).

As to `CCn1c(=S)sc2c(=O)n(CC(=O)Nc3ccc(OC)cc3)c(C)nc21`, the “activation, negative = inhibition” value was 3.7%.

On to `O=C(/C=C/c1ccc2c(c1)OCO2)NCc1cn2cc(Cl)ccc2n1`, for which the “activation, negative = inhibition” value was -1.87%.

For `CCCN(CC1CC1)C(=S)NC(=O)c1ccccc1Br`, the “activation, negative = inhibition” value was -4.09%.

For `Cc1noc(C)c1-c1ccc2ncnc(NC(C)c3ccco3)c2c1` (centres undefined), the “activation, negative = inhibition” value is -2.48%.

For `O=C(Nc1ccccc1)c1ccc2c(c1)OCO2`, the Potency is 2.51 µM (active).

`Cc1ccc(C(=O)Cn2cccn2)cc1`: the “activation, negative = inhibition” value was -3.96%.

On to `Cc1[nH]n(C)c(=O)c1C(=O)c1c(-c2c(Cl)cccc2Cl)noc1C`, for which the “activation, negative = inhibition” value is -6.11%.
